A word on the AC50: it is the concentration giving half of the maximal activity seen.

This is an account of results in PubChem BioAssay (EPA / NIEHS).

“And” between values parts separate entries of the source, which are not always exact repeats. Identical values can stand only once. Some structures have more than one record in an assay (separate samples or runs), and their calls can disagree. The source made the active and inactive calls. The calls were made as follows: active = hit-call score of the fitted dose curve at least 0.9, where 1 is the maximum; inactive = score below 0.9.

Read-out in assay [1]: Urokinase-type plasminogen activator receptor (uPAR), PLAUR (gene 5329)
Nature of the assay: BSK_4H_uPAR: BioMAP Diversity Plus: 4H Assay for Urokinase-type plasminogen activator receptor (uPAR) Biomarker Activity (AID 2283030). As to conditions: primary human endothelial cells (HUVEC); actives raise or lower the signal. The method, boiled down:
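Primary human umbilical vein endothelial cells were exposed to chemical for 24 h before cell-surface uPAR was quantified by ELISA. Activity was fitted bidirectionally against the DMSO negative control baseline.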

Read-out in assay [2]: Vascular endothelial growth factor receptor 2 (Homo sapiens) (UniProt P35968)
Put plainly: BSK_4H_VEGFRII: BioMAP Diversity Plus: 4H Assay for Vascular endothelial growth factor receptor 2 (VEGFR2) Biomarker Activity (AID 2283031). As to conditions: primary human endothelial cells (HUVEC); actives raise or lower the signal. The method, boiled down: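 Primary human umbilical vein endothelial cells in the BioMAP 4H system were dosed with test chemical, and 24 h later VEGFRII was measured by ELISA. Activity was fitted bidirectionally against DMSO as negative control and baseline.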

Read-out in assay [3]: Vascular cell adhesion molecule 1 (VCAM1), VCAM1 (gene 7412)
Nature of the assay: BSK_4H_VCAM1: BioMAP Diversity Plus: 4H Assay for Vascular cell adhesion molecule 1 (VCAM1) Biomarker Activity (AID 2283033).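 As to outcome: cell-surface VCAM-1 protein measured by ELISA.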 As to conditions: primary human endothelial cells (HUVEC); actives raise or lower the signal. The method, boiled down: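 HUVEC, 24 h post-dose; VCAM-1 by ELISA. Bidirectional curve fit vs DMSO baseline. Parallel SRB total-protein stain (0.1% SRB after 10% TCA fixation, 560 nm) for cytotoxicity.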

Read-out in assay [4]: Interferon-gamma inducible Protein 10 (IP10), CXCL10 (gene 3627)
Put plainly: BSK_BE3C_IP10: BioMAP Diversity Plus: BE3C Assay for Interferon-gamma inducible Protein 10 (IP10) Biomarker Activity (AID 2283034). To be noted: primary human bronchial epithelial cells; actives raise or lower the signal. The method, boiled down: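 ELISA readout of IP-10 in BE3C system: primary human bronchial epithelial cells, 24 h post-dosing; bidirectional curve fit vs DMSO baseline.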

Read-out in assay [5]: Monokine induced gamma interferon (MIG), CXCL9 (gene 4283)
Put plainly: BSK_BE3C_MIG: BioMAP Diversity Plus: BE3C Assay for Monokine induced gamma interferon (MIG) Biomarker Activity (AID 2283035).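 As to outcome: MIG protein measured by ELISA in BE3C cultures after 24 h of dosing.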 To be noted: primary human bronchial epithelial cells; actives raise or lower the signal. The method, boiled down:
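Dose cells (human primary bronchial epithelial), incubate 24 h, quantify MIG by ELISA, then fit concentration–response in both directions relative to DMSO control.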

Read-out in assay [6]: Transforming growth factor beta 1 (TGFb1), TGFB1 (gene 7040)
Nature of the assay: BSK_BE3C_TGFb1: BioMAP Diversity Plus: BE3C Assay for Transforming growth factor beta 1 (TGFb1) Biomarker Activity (AID 2283036;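 as to outcome: TGF-b1 protein level measured by ELISA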). To be noted: primary human bronchial epithelial cells; actives raise or lower the signal. Summed up:
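Read-out: ELISA for TGF-b1 in primary human bronchial epithelial cultures, 24 h post-dose. Bidirectional curve fitting vs DMSO control; gain or loss of signal both scored.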

Read-out in assay [7]: Plasminogen activator inhibitor-1 (PAI1), SERPINE1 (gene 5054)
Put plainly: BSK_BE3C_PAI1: BioMAP Diversity Plus: BE3C Assay for Plasminogen activator inhibitor-1 (PAI1) Biomarker Activity (AID 2283037). To be noted: primary human bronchial epithelial cells; actives raise or lower the signal. The method, boiled down:
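ELISA read-out of PAI-1 from human bronchial epithelial primary cells, 24 h post-dosing; bidirectional curve fit vs DMSO baseline, gain or loss of signal scored.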

Read-out in assay [8]: urokinase plasminogen activator (uPA), PLAU (gene 5328)
Nature of the assay: BSK_BE3C_uPA: BioMAP Diversity Plus: BE3C Assay for urokinase plasminogen activator (uPA) Biomarker Activity (AID 2283038).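 As to outcome: uPA protein level quantified by ELISA in cell cultures; uPA read one day after compound addition.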 As to conditions: primary human bronchial epithelial cells; actives raise or lower the signal. Summed up:
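Human primary bronchial epithelial cells were exposed to chemical for 24 h, then uPA levels were measured by ELISA. Responses were fitted bidirectionally against DMSO as negative control and baseline. Parallel SRB staining of total protein gauged overt cytotoxicity.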

Read-out in assay [9]: Urokinase-type plasminogen activator receptor (uPAR), PLAUR (gene 5329)
Nature of the assay: BSK_BE3C_uPAR: BioMAP Diversity Plus: BE3C Assay for Urokinase-type plasminogen activator receptor (uPAR) Biomarker Activity (AID 2283039).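 As to outcome: cells exposed to compound for one day before measurement.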 As to conditions: primary human bronchial epithelial cells; actives raise or lower the signal. Summed up: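 ELISA readout of uPAR on human lung primary bronchial epithelial cells, 24 h post-dosing. Bidirectional curve fit relative to DMSO vehicle baseline; gain or loss of signal both scored.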

Read-out in assay [10]: Interleukin-6 (IL6), IL6 (gene 3569)
Nature of the assay: BSK_CASM3C_IL6: BioMAP Diversity Plus: CASM3C Assay for Interleukin-6 (IL6) Biomarker Activity for (AID 2283040). To be noted: primary human coronary artery smooth muscle cells; actives raise or lower the signal.

Read-out in assay [11]: Tissue plasminogen activator (tPA), PLAT (gene 5327)
Put plainly: BSK_BE3C_tPA: BioMAP Diversity Plus: BE3C Assay for Tissue plasminogen activator (tPA) Biomarker Activity (AID 2283041).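 As to outcome: tPA level quantified by ELISA one day after compound addition.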 To be noted: primary human bronchial epithelial cells; actives raise or lower the signal. The method, boiled down:
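ELISA read-out of tPA on human primary bronchial epithelial cells, 24 h post-dosing; bidirectional fit vs DMSO negative control/baseline.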

Read-out in assay [12]: Interleukin-8 (IL8), CXCL8 (gene 3576)
Put plainly: BSK_CASM3C_IL8: BioMAP Diversity Plus: CASM3C Assay for Interleukin-8 (IL8) Biomarker Activity (AID 2283042).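 Also: IL-8 protein level quantified by ELISA.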 To be noted: primary human coronary artery smooth muscle cells; actives raise or lower the signal.

Read-out in assay [13]: Human Leukocyte Antigen - DR isotype (HLADR), HLA-DRA (gene 3122)
Nature of the assay: BSK_CASM3C_HLADR: BioMAP Diversity Plus: CASM3C Assay for Human Leukocyte Antigen - DR isotype (HLADR) Biomarker Activity (AID 2283043).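 Also: cell-surface HLA-DR protein level quantified by ELISA.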 As to conditions: primary human coronary artery smooth muscle cells; actives raise or lower the signal.

Read-out in assay [14]: Macrophage colony-stimulating factor (MCSF), CSF1 (gene 1435)
Nature of the assay: BSK_CASM3C_MCSF: BioMAP Diversity Plus: CASM3C Assay for Macrophage colony-stimulating factor (MCSF) Biomarker Activity (AID 2283044).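 Also: M-CSF protein amount quantified by ELISA after 24 h exposure.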 To be noted: primary human coronary artery smooth muscle cells; actives raise or lower the signal.

Read-out in assay [15]: Low-density lipoprotein receptor (LDLR), LDLR (gene 3949)
Put plainly: BSK_CASM3C_LDLR: BioMAP Diversity Plus: CASM3C Assay for Low-density lipoprotein receptor (LDLR) Biomarker Activity (AID 2283045).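 Also: LDLR protein level on the cell surface quantified by ELISA.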 As to conditions: primary human coronary artery smooth muscle cells; actives raise or lower the signal.

Read-out in assay [16]: Monocyte Chemoattractant Protein-1 (MCP1), CCL2 (gene 6347)
Nature of the assay: BSK_CASM3C_MCP1: BioMAP Diversity Plus: CASM3C Assay for Monocyte Chemoattractant Protein-1 (MCP1) Biomarker Activity (AID 2283046).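 Also: MCP-1 level quantified by ELISA 24 h after dosing.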 As to conditions: primary human coronary artery smooth muscle cells; actives raise or lower the signal.

The nature of assay [17]: BSK_CASM3C_Proliferation: Cell Proliferation Assessment in the BioMAP Diversity Plus: CASM3C Assay (AID 2283047).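 Also: sulforhodamine B total protein stain as relative cell number at 560 nm; sub-confluent cells exposed 48 h before staining; fitted both ways against DMSO so gain or loss of cell number.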 To be noted: primary human coronary artery smooth muscle cells.
Read-out in assay [18]: Monokine induced gamma interferon (MIG), CXCL9 (gene 4283)
Nature of the assay: BSK_CASM3C_MIG: BioMAP Diversity Plus: CASM3C Assay for Monokine induced gamma interferon (MIG) Biomarker Activity (AID 2283048). To be noted: primary human coronary artery smooth muscle cells; actives raise or lower the signal.

Read-out in assay [19]: serum amyloid A (SAA), SAA1 (gene 6288)
Nature of the assay: BSK_CASM3C_SAA: BioMAP Diversity Plus: CASM3C Assay for serum amyloid A (SAA) Biomarker Activity (AID 2283049).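 Also: SAA protein level quantified by ELISA.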 To be noted: primary human coronary artery smooth muscle cells; actives raise or lower the signal.

Consider `CC(Cl)CN(C)C` (stereo not given), for which the result in assay [1], in assay [2], in [3], in assay [4], in assay [5] and in [6] was inactive. Further, the result in assay [7], in assay [8], in assay [9], in assay [10], in assay [11] and in assay [12] was inactive. Moreover, the result in assay [13], in assay [14], in assay [15], in assay [16], in assay [17] and in assay [18] was inactive. In assay [19], the result was inactive.
Consider `Cc1ccc([N+](=O)[O-])cc1C`, for which the result in assay [1], in [2], in assay [3], in assay [4], in assay [5] and in assay [6] was inactive. For the same compound, the result in assay [7], in assay [8], in assay [9], in assay [10], in assay [11] and in [12] was inactive. Also, the outcome in assay [13], in [14], in [15], in assay [16], in assay [17] and in assay [18] was inactive. The result in [19] was inactive.
For the compound `CCCCc1ccccc1`, the result in assay [1], in assay [2], in assay [3], in [4], in [5] and in assay [6] was inactive. The result in assay [7], in assay [8], in assay [9], in assay [10], in [11] and in [12] was inactive. Also, the result in assay [13], in [14], in [15], in assay [16], in assay [17] and in assay [18] was inactive. For the same compound, the result in assay [19] was inactive.
Regarding `CCCCCCCc1ccc(O)cc1`, the AC50 in assay [1] was 38.4 µM (active); in assay [3], 35.1 µM (active); in assay [4] it was 35 µM (active); in [5], 37.6 µM (active); in assay [6] it was 37.3 µM (active); in assay [7], 39.3 µM (active). Besides, the AC50 in assay [8] is 39.1 µM (active); in assay [9], 39.3 µM (active); in [11], 32.2 µM (active); in assay [12], 23 µM (active); in assay [13] it was 35.3 µM (active); in assay [14], 35.5 µM (active). For the same compound, the AC50 in assay [15] was 31.2 µM (active); in assay [17], 37 µM (active); in assay [18], 35.3 µM (active); in assay [19], 34.4 µM (active). In addition, the outcome in assay [2], in assay [10] and in assay [16] was inactive.
As to `C=CC(=O)OCC(F)(F)C(F)F`, the result in assay [1], in assay [2], in assay [4], in assay [5], in assay [7] and in assay [8] was inactive. Further, the result in assay [9], in assay [10], in assay [11], in assay [12], in assay [15] and in [16] was inactive. Also, the result in assay [19] was inactive. Also, the concentration at half-maximal activity (AC50) was 38.9 µM (active) and 30 µM (active) in assay [3]; 22.9 µM (active) in [10]; 14.9 µM (active) in assay [11]; 36.3 µM (active) and 38.8 µM (active) in assay [13]; 30 µM (active) and 18.2 µM (active) in [14]; 30 µM (active) in assay [17]. The AC50 was 30 µM (active) and 16.9 µM (active) in [18]; 30 µM (active) in [19].
Consider `Cc1ccc2c(c1N)C(=O)c1ccccc1C2=O`, for which the result in assay [1], in [2], in assay [3], in assay [4], in assay [5] and in assay [6] was inactive. Besides, the result in assay [7], in [8], in [9], in [10], in assay [11] and in [12] was inactive. Also, the result in [13], in [15], in [16], in assay [17], in assay [18] and in [19] was inactive.
